Here are results for 6 compounds from PubChem BioAssay (EPA / NIEHS).

Read-out in test [1]: TIMP metallopeptidase inhibitor 1 (TIMP1), TIMP1 (gene 7076)
Put plainly: BSK_hDFCGF_TIMP1: BioMAP Diversity Plus: hDFCGF Assay for TIMP metallopeptidase inhibitor 1 (TIMP1) Biomarker Activity (AID 2283062). The following applies: primary human foreskin fibroblasts; actives raise or lower the signal. A digest of the protocol: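 Primary human foreskin fibroblasts in the hDFCGF system were dosed with compound for 24 h, then TIMP-1 was measured by ELISA. Activity was fitted bidirectionally relative to DMSO control; parallel SRB staining assessed cytotoxicity.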

Read-out in test [2]: Monokine induced gamma interferon (MIG), CXCL9 (gene 4283)
The experiment in a line: BSK_hDFCGF_MIG: BioMAP Diversity Plus: hDFCGF Assay for Monokine induced gamma interferon (MIG) Biomarker Activity (AID 2283063). Conditions: primary human foreskin fibroblasts; actives raise or lower the signal. In short, it runs like this: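 ELISA read-out of MIG from primary human dermal fibroblasts 24 h post-dosing. Gain or loss of signal fitted bidirectionally, DMSO as baseline.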

Read-out in test [3]: Matrix Metallopeptidase 1 (MMP1), MMP1 (gene 4312)
The experiment in a line: BSK_hDFCGF_MMP1: BioMAP Diversity Plus: hDFCGF Assay for Matrix Metallopeptidase 1 (MMP1) Biomarker Activity (AID 2283064). The following applies: primary human foreskin fibroblasts; actives raise or lower the signal. In short, it runs like this: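 hDFCGF primary fibroblasts (human foreskin); chemical added; 24 h; MMP1 by ELISA; bidirectional fit vs DMSO.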

Read-out in test [4]: Vascular cell adhesion molecule 1 (VCAM1), VCAM1 (gene 7412)
Put plainly: BSK_hDFCGF_VCAM1: BioMAP Diversity Plus: hDFCGF Assay for Vascular cell adhesion molecule 1 (VCAM1) Biomarker Activity (AID 2283065).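 For AC50: VCAM-1 protein level quantified by ELISA after 24 h chemical exposure.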 Conditions: primary human foreskin fibroblasts; actives raise or lower the signal. In short, it runs like this: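 Primary human foreskin fibroblasts (hDFCGF system) were dosed with chemical and VCAM-1 was measured by ELISA 24 h later. Bidirectional curve fitting used DMSO as negative control and activity baseline.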

Read-out in test [5]: Plasminogen activator inhibitor-1 (PAI1), SERPINE1 (gene 5054)
Put plainly: BSK_hDFCGF_PAI1: BioMAP Diversity Plus: hDFCGF Assay for Plasminogen activator inhibitor-1 (PAI1) Biomarker Activity (AID 2283066). Conditions: primary human foreskin fibroblasts; actives raise or lower the signal. In short, it runs like this:
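Primary dermal fibroblasts (human foreskin), hDFCGF system; compound 24 h; PAI-1 by ELISA; bidirectional fit vs DMSO control.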

Read-out in test [6]: Intercellular Adhesion Molecule 1 (ICAM1), ICAM1 (gene 3383)
Put plainly: BSK_KF3CT_ICAM1: BioMAP Diversity Plus: KF3CT Assay for Intercellular Adhesion Molecule 1 (ICAM1) Biomarker Activity (AID 2283067). Conditions: primary human keratinocytes with fibroblasts; actives raise or lower the signal. In short, it runs like this: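 Human keratinocyte plus foreskin fibroblast primary co-culture was exposed to chemical for 24 h. ICAM-1 was then quantified by ELISA, and the data were fit bidirectionally against DMSO as the negative control and baseline.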

Read-out in test [7]: Interferon-gamma inducible Protein 10 (IP10), CXCL10 (gene 3627)
The experiment in a line: BSK_KF3CT_IP10: BioMAP Diversity Plus: KF3CT Assay for Interferon-gamma inducible Protein 10 (IP10) Biomarker Activity (AID 2283068). Conditions: primary human keratinocytes with fibroblasts; actives raise or lower the signal. In short, it runs like this: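 Human keratinocyte plus foreskin fibroblast primary co-culture exposed to test chemical for 24 h; IP-10 measured by ELISA. Concentration-response fitted bidirectionally against DMSO control as baseline.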

The nature of test [8]: BSK_KF3CT_SRB: Viability Assessment in the BioMAP Diversity Plus: KF3CT Assay (AID 2283069).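 Note: total protein by sulforhodamine B staining as a cytotoxicity measure; read 24 h after compound addition; fitted for both signal gain and loss against DMSO baseline.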 The following applies: primary human keratinocytes with fibroblasts. A digest of the protocol: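 Keratinocytes co-cultured with foreskin fibroblasts (human primary); chemical added, 24 h; fix 10% TCA, stain 0.1% SRB, A560. Bidirectional fit vs DMSO.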
Read-out in test [9]: Interleukin-1 alpha (IL1a), IL1A (gene 3552)
Put plainly: BSK_KF3CT_IL1a: BioMAP Diversity Plus: KF3CT Assay for Interleukin-1 alpha (IL1a) Biomarker Activity (AID 2283070). Conditions: primary human keratinocytes with fibroblasts; actives raise or lower the signal. In short, it runs like this: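 Chemicals were dosed onto co-cultured human keratinocytes and foreskin fibroblasts, IL-1a was quantified by ELISA at 24 h, and activity was fitted in both directions relative to DMSO controls.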

Read-out in test [10]: TIMP metallopeptidase inhibitor 2 (TIMP2), TIMP2 (gene 7077)
Put plainly: BSK_KF3CT_TIMP2: BioMAP Diversity Plus: KF3CT Assay for TIMP metallopeptidase inhibitor 2 (TIMP2) Biomarker Activity (AID 2283071). Conditions: primary human keratinocytes with fibroblasts; actives raise or lower the signal. In short, it runs like this:
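Cells: human keratinocytes co-cultured with foreskin fibroblasts. Treat with chemical, 24 h. Measure TIMP-2 by ELISA; fit curves bidirectionally vs DMSO baseline.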

Read-out in test [11]: Transforming growth factor beta 1 (TGFb1), TGFB1 (gene 7040)
The experiment in a line: BSK_KF3CT_TGFb1: BioMAP Diversity Plus: KF3CT Assay for Transforming growth factor beta 1 (TGFb1) Biomarker Activity (AID 2283072). The following applies: primary human keratinocytes with fibroblasts; actives raise or lower the signal. A digest of the protocol:
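Primary human skin cells (keratinocytes, foreskin fibroblasts) were co-cultured, exposed to test chemical and sampled at 24 h. TGF-b1 levels were measured by ELISA and fitted bidirectionally relative to DMSO.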

Read-out in test [12]: C-C motif chemokine 2 (Homo sapiens) (UniProt P13500)
Put plainly: BSK_KF3CT_MCP1: BioMAP Diversity Plus: KF3CT Assay for Monocyte Chemoattractant Protein 1 (MCP1/CCL2) Biomarker Activity (AID 2283073). Conditions: primary human keratinocytes with fibroblasts; actives raise or lower the signal. In short, it runs like this:
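Human keratinocyte plus foreskin fibroblast primary co-culture exposed to chemical for 24 h. MCP-1 levels measured by ELISA. Bidirectional curve fitting relative to DMSO negative control as baseline.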

Read-out in test [13]: Matrix Metallopeptidase 9 (MMP9), MMP9 (gene 4318)
The experiment in a line: BSK_KF3CT_MMP9: BioMAP Diversity Plus: KF3CT Assay for Matrix Metallopeptidase 9 (MMP9) Biomarker Activity (AID 2283074).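 For AC50: MMP9 protein level quantified by ELISA in the co-culture.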 The following applies: primary human keratinocytes with fibroblasts; actives raise or lower the signal. A digest of the protocol:
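Human keratinocyte/foreskin fibroblast co-culture; compound added; 24 h; MMP-9 by ELISA; bidirectional fit vs DMSO baseline.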

Read-out in the next test: CD40, CD40 (gene 958)
The experiment in a line: BSK_LPS_CD40: BioMAP Diversity Plus: LPS Assay for CD40 Biomarker Activity (AID 2283076). The following applies: primary human HUVEC with PBMC; actives raise or lower the signal. A digest of the protocol: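 Primary human umbilical vein endothelial cells co-cultured with peripheral blood mononuclear cells, LPS-stimulated, were dosed with chemical and read 24 h later. CD40 levels were measured by ELISA and fitted bidirectionally against DMSO as negative control and baseline.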

Read-out in test [14]: E-selectin (Homo sapiens) (UniProt P16581)
Put plainly: BSK_LPS_Eselectin: BioMAP Diversity Plus: LPS Assay for Eselectin Biomarker Activity (AID 2283077). Conditions: primary human HUVEC with PBMC; actives raise or lower the signal. In short, it runs like this:
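Human umbilical vein endothelial cells co-cultured with peripheral blood mononuclear cells under LPS stimulation; E-selectin measured by ELISA 24 h after chemical dosing. Activity fitted bidirectionally against DMSO as negative control and baseline.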

Read-out in test [15]: Interleukin-8 (IL8), CXCL8 (gene 3576)
The experiment in a line: BSK_LPS_IL8: BioMAP Diversity Plus: LPS Assay for Interleukin-8 (IL8) Biomarker Activity (AID 2283078). The following applies: primary human HUVEC with PBMC; actives raise or lower the signal. In short, it runs like this:
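Human umbilical vein endothelial cells co-cultured with PBMC were stimulated with LPS; IL-8 levels were measured by ELISA 24 h after chemical dosing. Activity was fitted bidirectionally against DMSO as negative control and baseline.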

The nature of test [16]: BSK_LPS_SRB: Viability Assessment in the BioMAP Diversity Plus: LPS Assay (AID 2283079).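 Note: total protein by sulforhodamine B absorbance as a cytotoxicity measure; measured one day after compound addition; fitted in both directions against DMSO so loss or gain of signal counts.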 The following applies: primary human HUVEC with PBMC. A digest of the protocol: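 Human umbilical vein endothelial cells co-cultured with PBMC (LPS system) were dosed for 24 h. Total protein was stained with 0.1% sulforhodamine B after 10% TCA fixation, read at 560 nm, and fitted bidirectionally against DMSO baseline.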

Read-out in test [17]: Interleukin-1 alpha (IL1a), IL1A (gene 3552)
The experiment in a line: BSK_LPS_IL1a: BioMAP Diversity Plus: LPS Assay for Interleukin-1 alpha (IL1a) Biomarker Activity (AID 2283080). Conditions: primary human HUVEC with PBMC; actives raise or lower the signal. In short, it runs like this:
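Human umbilical vein endothelial cells co-cultured with peripheral blood mononuclear cells were LPS-stimulated and exposed to test chemicals for 24 h. IL-1 alpha was quantified by ELISA, with bidirectional curve fitting against DMSO as the negative control and baseline.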

Read-out in test [18]: Monocyte Chemoattractant Protein-1 (MCP1), CCL2 (gene 6347)
The experiment in a line: BSK_LPS_MCP1: BioMAP Diversity Plus: LPS Assay for Monocyte Chemoattractant Protein-1 (MCP1) Biomarker Activity (AID 2283081).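 For AC50: co-culture stimulated with LPS; secreted MCP-1 protein quantified by ELISA in culture supernatant.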 Conditions: primary human HUVEC with PBMC; actives raise or lower the signal. In short, it runs like this: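 HUVEC plus PBMC co-culture (human primary cells, LPS system) exposed to test chemical for 24 h; MCP-1 measured by ELISA. Bidirectional curve fitting against DMSO baseline; parallel SRB total-protein staining flags overt cytotoxicity.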

Read-out in test [19]: urokinase plasminogen activator (uPA), PLAU (gene 5328)
Put plainly: BSK_KF3CT_uPA: BioMAP Diversity Plus: KF3CT Assay for urokinase plasminogen activator (uPA) Biomarker Activity (AID 2283075). The following applies: primary human keratinocytes with fibroblasts; actives raise or lower the signal. A digest of the protocol:
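ELISA readout of uPA, analyzed for signal gain or loss relative to DMSO, from a human primary keratinocyte–foreskin fibroblast co-culture measured 24 h after chemical treatment.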

Activity calls are given as the source filed them. Rule for the calls: active = hit-call score of the fitted dose curve at least 0.9, where 1 is the maximum; inactive = score below 0.9.

Sequence of E-selectin (Homo sapiens) (P16581 whole entry, looked up): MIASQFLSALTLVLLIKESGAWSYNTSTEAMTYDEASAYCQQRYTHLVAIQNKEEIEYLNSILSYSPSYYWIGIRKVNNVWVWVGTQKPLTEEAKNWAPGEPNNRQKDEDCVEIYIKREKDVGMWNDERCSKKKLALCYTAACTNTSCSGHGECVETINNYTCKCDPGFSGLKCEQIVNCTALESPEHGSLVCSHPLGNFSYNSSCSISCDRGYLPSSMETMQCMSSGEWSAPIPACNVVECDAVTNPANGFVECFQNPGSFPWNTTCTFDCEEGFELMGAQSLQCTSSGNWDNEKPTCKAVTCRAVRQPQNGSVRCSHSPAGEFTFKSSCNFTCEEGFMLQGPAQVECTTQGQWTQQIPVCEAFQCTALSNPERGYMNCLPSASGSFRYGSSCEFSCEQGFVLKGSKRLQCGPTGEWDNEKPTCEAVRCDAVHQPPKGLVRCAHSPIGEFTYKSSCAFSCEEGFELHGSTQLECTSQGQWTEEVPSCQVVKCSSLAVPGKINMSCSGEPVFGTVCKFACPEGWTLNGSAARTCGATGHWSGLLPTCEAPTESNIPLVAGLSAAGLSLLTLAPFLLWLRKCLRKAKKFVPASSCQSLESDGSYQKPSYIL

As to `Cc1c(-c2cccnc2)c2ccccc2n1CCCCC(=O)O`, the outcome in test [1], in test [2], in [3], in [4], in [5] and in test [6] was inactive. For the same compound, the result in test [7], in test [8], in test [9], in [10], in test [11] and in test [12] was inactive. The outcome was “inactive” in test [13]; “inactive” with CD40, CD40 (gene 958); “inactive” in test [14]; “inactive” in [15]; “inactive” in [16]; “inactive” in [17]. Further, the outcome in test [18] was inactive.

Take `COc1ccc(/C=C/S(=O)(=O)NC(=O)c2ccc(C)cc2Cl)cc1`: the result in test [1], in [2], in [3], in [4], in test [5] and in [6] was inactive. Moreover, the outcome in [8] was “inactive”; in test [10], “inactive”; in [11], “inactive”; in test [12], “inactive”; in [13], “inactive”; with CD40, CD40 (gene 958), “inactive”. For the same compound, the outcome in [14], in test [15], in test [16], in test [17] and in [18] was inactive. Moreover, the AC50 was 32.6 µM (active) in test [7] and 8.09 µM (active) in test [9].

Consider `COc1ccc2sc(C(=O)Nc3nnn[nH]3)c(OC(C)C)c2c1`, for which the half-maximal activity concentration (AC50) was 7.77 µM (active) in test [1]; 15.5 µM (active) in [2]; 13.9 µM (active) in test [3]; 12.2 µM (active) in test [4]; 6.57 µM (active) in [5]; 24 µM (active) in test [6]. Further, the AC50 is 25.4 µM (active) in test [7]; 26.1 µM (active) in test [8]; 19.9 µM (active) in [9]; 19.9 µM (active) in test [10]; 19.9 µM (active) in test [11]; 16.7 µM (active) in test [12]. In addition, the AC50 in test [13] is 27 µM (active); in the test with CD40, CD40 (gene 958), 7.18 µM (active); in test [14], 23.4 µM (active); in [15], 28.5 µM (active); in [16], 9.83 µM (active); in [17], 13.2 µM (active). Also, the half-maximal activity concentration (AC50) in test [18] was 19.8 µM (active).

For `Cc1[nH]cnc1C[C@H]1CCc2c(C)c3ccccc3n2C1=O`, the outcome in test [1], in test [2], in [3], in test [4], in [5] and in test [6] was inactive. Moreover, the outcome in test [7], in [8], in test [9], in test [10], in test [11] and in [12] was inactive. Moreover, the outcome in [13], in test [19], in test [14] and in test [17] was inactive. In addition, the AC50 was 27.8 µM (active) with CD40, CD40 (gene 958); 24.3 µM (active) in test [15]; 26.2 µM (active) in test [16]; 27 µM (active) in [18].

For `CC(O)CN(CCN(CC(C)O)CC(C)O)CC(C)O` (stereo unspecified), the outcome in test [1], in [2], in [3], in test [4], in test [5] and in test [6] was inactive. The result in [7], in test [8], in test [9], in test [10], in test [11] and in test [12] was inactive. For the same compound, the outcome in test [13] was “inactive”; with CD40, CD40 (gene 958), “inactive”; in test [14], “inactive”; in test [15], “inactive”; in test [16] it was “inactive”; in test [17] it was “inactive”. Further, in [18], the outcome was inactive.

As to `CCCCCCCCCCCCc1ccccc1`, the outcome in test [1], in test [2], in test [3], in [4], in test [5] and in test [6] was inactive. In addition, the outcome in test [7], in test [8], in test [9], in test [10], in test [11] and in [12] was inactive. Besides, the outcome in [13], in [19], in test [14], in test [15], in [16] and in test [17] was inactive. Besides, the outcome in [18] was inactive. The AC50 with CD40, CD40 (gene 958) was 30.7 µM (active).

In general, AC50 refers to the midpoint of the concentration-response curve, whichever way the signal moves.
